Laboratory results reported in PubChem BioAssay AID1852 (Sanford-Burnham Center for Chemical Genomics, 2009).
Out of some 2,500 compounds screened, about 1,100 (44%) were called active. So high a share suggests a set chosen from earlier hits. This is one part of the list. Unmarked numbers belong to inactive results.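 The calls were made as follows: active = inhibition above 50% at 4 µM in the single-point screen; inactive = inhibition of 50% or less.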

assay: blockers of TNF-a NF-kB luciferase induction – cell-based, HEK293T NF-kB-Luc, luminescence, selectivity assay for NOD1/NOD2 signaling inhibitor project, primary screen (AID 1852); conditions: TNF-a induced, 14 h, at 4 µM, active compounds read high

Row | Structure (SMILES) | inhibition
1 | CCOc1ccc(/C=C/C(O)=C2/C(=O)N(C)C3(C)CC2c2ccccc2O3)cc1OC (stereo not given) | 51.8% (active)
2 | Cc1[nH]nc2ncc(C(=O)c3ccccc3O)cc12 | 67.9% (active)
3 | Cc1nc(N2CCN(c3ccccc3O)CC2)c2c(-c3ccccc3)csc2n1 | -13.5%
4 | CCCc1nc2c(=O)n(C)c(=O)nc-2n(C)n1 | 105% (active)
5 | Cc1ccc(NC(=O)C2CCN(S(=O)(=O)c3ccc4c(c3)NC(=O)C(C)S4)CC2)cc1Cl (stereo not given) | 39.1%
6 | Cc1ccc(/C=N/Nc2ccc(C(=O)O)cc2)s1 | 44.7%
7 | O=C(c1ccc(S(=O)(=O)Cc2ccccc2Cl)c([N+](=O)[O-])c1)N1CCN(c2ccccn2)CC1 | 58.6% (active)
8 | c1ccc(C2=Nn3c(nnc3-c3ccncc3)SC2)cc1 | 70.9% (active)
9 | Cc1c(CCC(=O)O)c(=O)oc2c(C)c3occ(-c4ccc(Cl)cc4)c3cc12 | 59.5% (active)
10 | C(=N\c1ncnc2sccc12)/NOCc1ccccc1 | 28.6%
11 | COc1cc(C(=O)NCCOc2cc(C)ccc2C(C)C)cc(OC)c1OC | 52.4% (active)
12 | O=C(CSc1nnc2ccc3ccccc3n12)N1CCOCC1 | -57.3%
13 | CCOc1ccc(CCNC(=O)c2ccc3c(=O)[nH]c4c(C(=O)NC(C)C)sc(=S)n4c3c2)cc1 | 50.9% (active)
14 | Cc1ccc(CNc2ncnc(N)c2[N+](=O)[O-])cc1 | 36.2%
15 | Cc1cccc2cc3c(N)c(C(=O)Nc4ccc(N5CCOCC5)cc4)sc3nc12 | 36.4%
16 | COc1ccc(-n2nc3c(c2NC(=O)CCl)CSC3)cc1 | -4.5%
17 | COc1ccc2cc3c(N)nn(C(=O)c4ccccc4[N+](=O)[O-])c3nc2c1 | 79.5% (active)
18 | O=C(COc1ccc(Cl)cc1)Nc1nc(-c2ccc(S(=O)(=O)N3CCOCC3)cc2)cs1 | 26.4%
19 | Cc1csc2ncnc(N3CCN(S(=O)(=O)c4cccc(C(F)(F)F)c4)CC3)c12 | 44.4%
20 | CC(C)(C)c1ccc(S(=O)(=O)/N=C2\C=C(NS(=O)(=O)c3ccccc3)C(=O)c3ccccc32)cc1 | 96.3% (active)
21 | O=C(Nc1ccc(Cl)cc1)OCc1cncs1 | -60.4%
22 | CN1CCN(Cc2nc(Cc3cccc(F)c3)no2)CC1c1ccccc1 (stereo not given) | 3.2%
23 | CC(=O)Nc1ccc2nc(NC(=O)c3ccc([N+](=O)[O-])s3)sc2c1 | 19.3%

Row | Structure (SMILES) | inhibition
24 | CC(C)C(=O)N1CCN(c2ccc(NC(=O)c3ccc4c(c3)OCCO4)cc2Cl)CC1 | 80.5% (active)
25 | O=C(N/N=C/c1ccccn1)c1cc(-c2ccc(Cl)cc2)nc2ccccc12 | 104% (active)
26 | COc1cccc(C(=O)N/N=C(/c2ccccc2)c2ccccn2)c1 | 62.2% (active)
27 | COCCCn1c(=O)c2sccc2n(Cc2cccc(C)c2)c1=O | 29.7%
28 | Cc1ccc(CNC(=O)C2CCCN(S(=O)(=O)c3cccc4nonc34)C2)cc1 (stereo not given) | 43.1%
29 | CC(=O)Nc1nnc(S(=O)(=O)N2CCN(c3ccc(Cl)cc3[N+](=O)[O-])CC2)s1 | -2.9%
30 | Cc1nc(N)c(C#N)c(-c2cccnc2)c1-c1ccccc1 | 98.5% (active)
31 | O=C(Nc1ccc(Br)c2ccccc12)c1ccc2ccccc2c1O | 42.5%
32 | Cc1ccc(/C=C2\SC(=S)N(CCCC(=O)NNC(=O)c3ccccc3O)C2=O)cc1 | 67.9% (active)
33 | CCN(c1ccccc1)S(=O)(=O)c1ccc(NC(=S)NC(=O)c2cccs2)cc1 | 43.4%
34 | COc1cccc(OCCn2cc(C(C)=O)c3ccccc32)c1 | 26.8%
35 | O=C(O)C(Cc1ccccc1)N1C(=O)/C(=C/c2cccc3ccccc23)SC1=S (stereo not given) | 31.7%
36 | COc1cc(/C=C2\SC(N3CCC(C)CC3)=NC2=O)ccc1O | 1.4%
37 | NC(=O)C1CCN(c2ccc(S(=O)(=O)N3CCC(Cc4ccccc4)CC3)cn2)CC1 | 32.5%
38 | CC(C)c1ccc(S(=O)(=O)/N=C2\C=C(NS(=O)(=O)c3ccccc3)C(=O)c3ccccc32)cc1 | 103% (active)
39 | O=C(CCCc1nc(-c2ccc(Cl)cc2)no1)NC1CCCC1 | 55.5% (active)
40 | CC(=O)c1c(O)c(C)c(O)c2c1OC1=CC(=O)C(C(C)=O)C(=O)[C@@]12C (stereo not given in full) | 80.3% (active)
41 | Cc1c(CCC(=O)O)c(=O)oc2c(C)c(OCc3ccccc3Cl)ccc12 | 17.1%
42 | Cc1ncoc1C(=O)NC1CCCc2c1cnn2-c1ccc(C(C)(C)C)cc1 (stereo not given) | 74.7% (active)
43 | COc1cc(/C=C/c2ccc3cccc(O)c3n2)cc(OC)c1OC | 105% (active)
44 | CCOc1ccc(-n2c(C)c(C(C)=O)c3cc(O)ccc32)cc1 | 40.7%
45 | COc1ccccc1-c1nnc(Nc2nc3c(OC)cccc3s2)o1 | 27.9%
